Rows were chosen to be rich in hits. Some 1.4% of all compounds tested hit in one or more screens of this group.
p53 reactivation: qHTS assay for re-activators of p53 using a Luc reporter; AID 504706, 2011; 320,000 tested, 0.063% active; Potency, µM (top dose mostly 92.2 µM), without a hit: at the top dose activity change, positive = activation, actives largely listed as activators; H1299 p53-A138V BP100-luciferase reporter, luminescence, 24 h; further: potency means the concentration at half of the fitted maximal effect; % of control where 0% means no effect; nearly all actives have a fitted effect of over 45% in size
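H1299 (p53-null), stable ts p53-A138V + BP100-Luc; 1000 cells/well, Opti-MEM/10% FBS; cpd 4 pt, 1:5; 24 h, 37 deg C, 5% CO2; detection reagent 10 min RT; luminescence.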
KCNH2 WT inh: qHTS for Inhibitors of KCHN2 3.1: Wildtype qHTS | Voltage-gated inwardly rectifying potassium channel KCNH2 (Homo sapiens), Q12809 | U2OS, BacMam KCNH2, thallium flux FluxOr; active compounds read low | activity change, % at 1.84 µM | 340,000 tested, 0.37% active | AID 720551, 2013;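 active means maximum activity change below -70%; inconclusive means maximum activity change between -70% and -50%; inactive means maximum activity change above -50%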; further: on the % scale 0 is the no-effect control and ±100 the full control effect
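U2OS cells were transduced with wild-type KCNH2 virus (2.03 x 10^8 / mL) for 4 h at room temperature, then cultured overnight at 37 C. Thallium flux was read with FluxOr dye. Rate constants were normalized to DMSO controls.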
MmCpn inh: Inhibitors of TCP-1 ring complex (TRiC) of Methanococcus maripaludis (MmCpn): qHTS | 330,000 tested, 0.031% active | AID 504842, 2011 | purified Mm-Cpn ATPase, ADP Transcreener TR-FRET | Potency, µM (titrated, usually from 76.9 µM), for the others: at the highest dose activity, negative = inhibition, hits mostly inhibitors; further: potency means the concentration at half of the fitted maximal effect; on the % scale 0 is the no-effect control and ±100 the full control effect; nearly all actives have a fitted effect of over 80% in size
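25 nM Mm-CPN + cpd, 10 min 37°C; + 10 uM ATP, 30 min 37°C; buffer 30 mM Tris pH 7.4, 100 mM KCl, 5 mM MgCl2, 1 mM DTT; Transcreener ADP HTRF detection 30 min RT.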
ASM inhibitor: Inhibitors of Secretory Acid Sphingomyelinase (S-ASM): qHTS. Potency, µM (series often up to 57.5 µM), inactives show top-dose activity change, negative = inhibition, most hits filed as inhibitors. 340,000 tested, 0.006% active. placental ASM, HMU-PC fluorogenic substrate, 60 min. Sphingomyelin phosphodiesterase (Homo sapiens), P17405. AID 504937, 2011; further: potency means the concentration at half of the fitted maximal effect
Target sequence (P17405 47-631 limits assumed): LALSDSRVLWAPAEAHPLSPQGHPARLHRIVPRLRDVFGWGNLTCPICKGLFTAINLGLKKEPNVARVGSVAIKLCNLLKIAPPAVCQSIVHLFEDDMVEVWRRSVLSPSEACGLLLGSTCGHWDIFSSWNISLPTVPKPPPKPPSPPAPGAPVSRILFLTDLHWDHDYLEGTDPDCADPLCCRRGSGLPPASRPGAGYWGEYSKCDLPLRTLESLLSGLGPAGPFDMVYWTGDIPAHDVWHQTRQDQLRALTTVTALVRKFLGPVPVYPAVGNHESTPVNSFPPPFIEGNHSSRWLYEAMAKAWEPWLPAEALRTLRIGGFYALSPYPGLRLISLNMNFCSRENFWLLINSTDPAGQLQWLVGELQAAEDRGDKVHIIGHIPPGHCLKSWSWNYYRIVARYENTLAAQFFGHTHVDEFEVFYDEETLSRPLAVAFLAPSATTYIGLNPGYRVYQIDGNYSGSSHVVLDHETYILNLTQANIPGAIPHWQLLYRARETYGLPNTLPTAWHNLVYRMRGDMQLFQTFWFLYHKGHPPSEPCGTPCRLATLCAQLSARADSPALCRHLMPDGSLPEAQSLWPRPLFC
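Human placenta-derived ASM preincubated with compound 10 min at room temperature, then reacted with 9 uM (final) fluorogenic HMU-PC substrate for 60 min at 37 C. Stop solution raises pH to 10; fluorescence read at Ex 386/Em 447 nm.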
uPA generation: qHTS for Inhibitors of Cell Surface uPA Generation. 330,000 tested, 0.31% active. cell surface uPA generation assay, qHTS. AID 540303, 2011. Potency, µM (titrated, usually from 38.3 µM), inactives show top-dose activity change, negative = inhibition, hits mostly inhibitors; active means well fitted inhibition curve with a large enough effect; inconclusive means small, poorly fitted or top-dose-only effect; inactive means no such curve, though single readings can be large or run the other way; tested in mouse RAW 264.7 cells; further: potency means the concentration at half of the fitted maximal effect; on the % scale 0 is the no-effect control and ±100 the full control effect; nearly all actives have a fitted effect of over 55% in size
KCNH2 3.1 inh: qHTS for Inhibitors of KCHN2 3.1: Mutant qHTS; U2OS KCNH2 3.1, thallium flux FluxOr; active compounds read low; activity change, % (tested at about 1.8 µM); 340,000 tested, 0.95% active; AID 720553, 2013;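 active means maximum activity change below -70%; inconclusive means maximum activity change from -70% to -50%; inactive means maximum activity change above -50%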;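 further: thallium influx rate constant from kinetic fluorescence after stimulation buffer; on the % scale 0 is the no-effect control and ±100 the full control effect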
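Normalized rate constant (relative to positive and negative DMSO controls) derived from a 2 min kinetic fluorescence read after stimulation; U2OS cells expressing the 3.1 isoform via virus at 1.77 x 10^8 /mL.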
Active calls of the source: *; ? = inconclusive; . = no result given. Unless noted, the call rests on the fitted dose curve; in most records, active means well fitted curve in the direction sought with a large enough effect; inconclusive means small, poorly fitted or top-dose-only effect, or another doubt; inactive means no such curve, though single readings can be large; an effect the other way counts as inactive or inconclusive.

SMILES	p53 reactivation	KCNH2 WT inh	MmCpn inh	ASM inhibitor	uPA generation	KCNH2 3.1 inh
CC(C)CCc1noc(CN(C)CCC2CCOCC2)n1	0%	-11	2%	1%	-3%	-12
COc1cccc(CC(=O)OCC(=O)N(C)CC(=O)Nc2ccccc2Cl)c1	6%	-3	0%	2%	-2%	0
COCCN(CC1CCCN(C2Cc3ccccc3C2)C1)C(=O)CCC(N)=O (stereo not given)	13%	-43	3%	-1%	-2%	-127*
O=C(c1cccc(-n2cccc2)c1)N1CCN(S(=O)(=O)c2ccccc2Br)CC1	-6%	-2	2%	-3%	0%	-15
Cc1ccc(OCc2cc(C(=O)N3CC4C[C@@H]5CC3C[C@H](C4)C5)no2)cc1C	28µM*	-4	-1%	-1%	-8%	-8
O=C(c1nc(SCc2ccc([N+](=O)[O-])cc2)n2ccccc12)C(F)(F)F	4%	20	1%	0%	3%	-71*
COc1ncnc2c1ncn2CCCN(CCCc1ccccc1)CCCn1cnc2c(OC)ncnc21	.	6	.	.	.	9
Cc1cccc(CSCC(=O)N2CCN(S(=O)(=O)c3ccccc3C#N)CC2)c1	.	-238*	.	.	.	8
CC(C)(C)C(=O)Nc1ccc(C(=O)COC(=O)C2CC2)cc1	?	-5	0%	3%	3%	-15
COc1cccc(/C=N/N2CCN(c3ccccc3OC)CC2)c1	?	-25	0%	-2%	.	-120*
Cc1cc(N2C3CCC2CC(O)(c2ccc(F)cc2)C3)nc(-c2ccccc2)n1 (stereo not given)	-7%	11	1%	-5%	-17%	-72*
CC(C)(C)C(=O)OCc1nc(-c2ccc(C(F)(F)F)cc2)cs1	7%	12	0%	29%	3%	-93*
Cc1ccccc1-c1ccc(Nc2ccc(N3CCOCC3)cc2)nn1	8%	-33	-1%	-1%	.	-73*
CC(COc1ccccc1)N1CCC(CO)(CCc2ccccc2)CC1 (stereo not given)	-1%	?	3%	-4%	-3%	-101*
Cc1[nH]n(-c2ccccc2)c(=O)c1N=Nc1ccc(F)cc1	14%	30	-2%	-2%	-2%	-79*
O=C(Nc1ccc(Cl)cc1)[C@@H]1[C@@H]2C(=O)N(c3ccc(Cl)cc3)C(=O)[C@@H]2[C@H]2C=CC=NN21	-1%	8	-2%	-3%	-2%	-114*
COc1ccc(N2CCCC2=O)cc1S(=O)(=O)N1CCOCC1	.	4	.	.	.	-32
O=C(NCCCN1CCN(Cc2ccccc2Cl)CC1)Nc1ccccc1	-2%	16	2%	-1%	-1%	.
O=C(CCC(=O)N1CCN(c2ccc(O)cc2)CC1)c1cccs1	5%	-4	-1%	4%	4µM*	-5
Cc1ccccc1C(=O)NC1CCN(CC(=O)Nc2ccccc2)CC1	?	8	-2%	0%	-5%	-11
O=C(OCCOCCN=C1NS(=O)(=O)c2ccccc21)c1ccc(F)cc1	1%	5	1%	-2%	1%	-7
O=C(NC1CCCC1)C(c1ccsc1)N(C(=O)Cc1cccs1)c1ccc(F)cc1 (stereo not given)	1%	-7	3%	-1%	5%	-76*
C(=N\Nc1nc(-c2ccccc2)cs1)/c1cccnc1	7%	-5	-3%	-13%	.	4
COc1ccc(/C=C/c2c([N+](=O)[O-])c(=O)n(C)c(=O)n2C)cc1OC	7%	12	1%	1%	2%	-75*
O=C(COC(=O)c1ccccc1Cl)Nc1cccc(S(=O)(=O)N2CCCCC2)c1	.	4	.	.	.	-19
SMILES	p53 reactivation	KCNH2 WT inh	MmCpn inh	ASM inhibitor	uPA generation	KCNH2 3.1 inh
O=C(Cc1sc(Nc2ccccc2)nc1-c1ccccc1)NCc1ccccc1	40µM*	13	?	-11%	-1%	0
O=Cc1cc(N=Nc2ccccc2Cl)ccc1O	?	10	-1%	-10%	8.9µM*	-20
O=C(NCCc1ccccc1)C1CCN(S(=O)(=O)N2CCOCC2)CC1	-5%	-104*	3%	-1%	20%	-3
C[C@@H]1CN([C@H](C)CO)C(=O)CCCn2nncc2CO[C@H]1CN(C)C(=O)c1cc(-c2ccccc2)on1	.	-3	.	.	.	-97*
CCO[C@@H]1OC(C(=O)N2CCCCCCC2)=C[C@H](c2ccc3c(c2)OCO3)[C@H]1CCCO	-3%	4	.	3%	-1%	32
CN(Cc1ccc(Cl)c(Cl)c1)C(=O)c1ccccc1SCC(=O)N1CCCC1	-10%	4	-1%	-2%	-4%	-39
Cc1nc(N2CCN(c3ccccn3)CC2)c2c(C)c(C(=O)Nc3c(F)cc(F)cc3Br)sc2n1	-9%	-28	?	-8%	4%	-95*
Clc1ccc(-c2csc(N/N=C/c3cccnc3)n2)c(Cl)c1	4%	?	-2%	5%	4%	-112*
O=S(=O)(Nc1ccccc1C(F)(F)F)c1ccc(-c2ccccn2)s1	-5%	-7	-4%	-1%	12%	5
Cc1ccc(O)c(Cn2nnc3ccccc32)c1	2%	-4	0%	12%	-3%	-22
COc1ccc(C(=O)NC2CCCCCC2)cc1S(=O)(=O)Nc1ccc(Br)cc1	19%	-7	1%	-3%	17%	-80*
Brc1ccccc1/C=N/Nc1ccc2ccccc2n1	?	3	-2%	-1%	-1%	-42
CNc1ccccc1C(=O)OCC(=O)c1ccccc1	26%	4	1%	44%	3%	-8
O=C(Nc1ccc(F)cc1F)NC1CC1	8%	17	2%	1%	-3%	7
CCOC(=O)c1cccc(Nc2ncnc3ccc(C)cc23)c1	-7%	13	-1%	-3%	5%	-85*
Cc1ccc(SCC(=O)OCC(=O)NCCc2ccc(S(N)(=O)=O)cc2)c(C)c1	-1%	0	0%	2%	3%	17
NC(=O)CC1(c2ccccc2)CCCCC1	.	8	.	.	.	-1

High-throughput results deposited in PubChem by National Center for Advancing Translational Sciences (NCATS).
